This passage reports growth inhibition results from PubChem BioAssay (NCI).

Each structure is given as a SMILES string. About 79,000 compounds went through this panel and 15% of them were active in at least one assay; those are over-represented in the sample as a whole. Unmarked numbers belong to inactive results. Active and inactive are the calls of the source. Rule as the data show it: active = growth inhibition above about 70%; inactive = the rest.

One experiment is described as follows: NCI Yeast Anticancer Drug Screen. Data for the sgs1 mgt1 strain (AID 161).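 Also: 0% = growth of cultures given vehicle only.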 Conditions: S. cerevisiae sgs1 mgt1 strain, at 50.0 µM, stronger effect = higher value. A digest of the protocol: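 Growth of a repair-deficient yeast mutant was monitored after compound treatment and expressed as inhibition relative to vehicle-treated cultures.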
As for `O=C1CSC(c2ccc(Cl)c(Cl)c2)N1c1nncs1` (stereo not given), the growth inhibition is 17.1%.

As for `COc1ccccc1C1OC2=C(Nc3ccc([N+](=O)[O-])cc3N2)C1=O` (stereo not given), the growth inhibition was 27.9%.

In the case of `COC(=O)C1=C(\O)C[C@@]2(C)CC[C@@H](C(=O)OC)C2C/C=C\1C(=O)OC` (stereo not given in full), the growth inhibition was 0.05%.

Consider `O=C1Nc2ncnc(Cl)c2Cc2ccccc21`, for which the growth inhibition was -0.75%.

As to `COc1ccc2c(c1)OC(=O)C(S(=O)(=O)c1ccccc1)C2` (stereo not given), the growth inhibition is 6.65%.

For the compound `C[C@@H](CO)OCOCc1ccccc1`, the growth inhibition was 4%.

Regarding `CC(=O)N(C1CCCCC1)C1CCCCC1`, the growth inhibition is 13.4%.

Turning to `CCCC(/C(C)=N/NC(N)=O)C1CCCCC1` (stereo not given), the growth inhibition is -2.6%.

Regarding `COC(=O)c1cc(C(=O)OC)c(CC(=O)C(=O)Nc2ccc(Cl)c(C(F)(F)F)c2)nc1CC(=O)C(=O)Nc1ccc(Cl)c(C(F)(F)F)c1`, the growth inhibition is -30.9%.

Take `Cc1cc(=O)c2cc3ccc4cccc5ccc(c2[nH]1)c3c45`: the growth inhibition was -10.1%.

As for `CC(C)=C1C(=O)C[C@]2(C)C[C@H]3O[C@]3(C)CC[C@@H]3O[C@@]3(C)CC[C@@H]12`, the growth inhibition was 12.6%.

Turning to `Cc1ccc(C(=O)Nc2ccc3c(c2)Cc2ccccc2-3)cc1`, the growth inhibition was -7.45%.

Turning to `COc1ccc(C(CC(=O)O)c2ccccc2)cc1` (stereo not given), the growth inhibition was -2.55%.

Turning to `COc1cc(/C=C2\C(=O)N(C(=O)c3ccc(NC(C)=O)cc3)N=C2C)ccc1O`, the growth inhibition was -68.8%.

As to `CNS(=O)(=O)c1ccccc1C(=N)c1ccccc1`, the growth inhibition was -27.6%.

Consider `C/C(CC(=O)CCC(=O)Nc1cccc(C(F)(F)F)c1)=N\NC(=O)NN`, for which the growth inhibition is -26.4%.

`O=C(OCCN1CCOCC1)c1cc2ccccc2oc1=O`: the growth inhibition was 6.35%.

`CCCCCCCCCCCCCCCC(=O)N(CCCCCCCCCCC(=O)O)CC(O)C(O)C(OC1OC(CO)C(O)C(O)C1O)C(O)CO` (stereo not given): the growth inhibition was 10.2%.

Take `COc1ccc2c(c1)C=C(C(C)(C)C)NS2(=O)=O`: the growth inhibition is 2%.

Regarding `O=c1[nH]c2cc(Cl)ccc2nc1/C=C(\O)c1ccc(O)cc1`, the growth inhibition is 0.2%.

Regarding `CC(C)NC(=O)Nc1cccc(Cl)c1`, the growth inhibition was 17.7%.

Regarding `CCOP(=O)(OCC)C1(O)CC(n2cc(C)c(=O)[nH]c2=O)OC1CO` (stereo not given), the growth inhibition is -15.2%.

As to `Cc1ccc(C(=O)CSC2=NCCN2)cc1Cl`, the growth inhibition was -12.6%.

Take `CCOCCOC(=O)C1CCC(=O)N1CN(C(C)=O)c1cc(OC)ccc1OC` (stereo not given): the growth inhibition was -30.9%.

In the case of `CC1CC=C(C(O)C(C)C)C1` (stereo not given), the growth inhibition is -2.7%.

For `CC(=O)NC1=C(N2CCC2C)C(=O)c2ccccc2C1=O` (stereo not given), the growth inhibition is 6.15%.

As for `CC(COc1cc(Cl)c(Cl)cc1Cl)OC(=O)COc1ccc(Cl)cc1Cl` (stereo not given), the growth inhibition is 7.7%.

In the case of `NC1=CN(Cc2ccccc2)C2=N/C(=C\c3ccccc3)C(=O)N12`, the growth inhibition was 8.5%.

For the compound `Cc1cc2c(s1)C(=O)c1sccc1C2=O`, the growth inhibition was 89.8% (active).

For the compound `CCC(=O)Nc1cc(C)ccc1Cl`, the growth inhibition is 3.2%.

Take `CCN1c2ccccc2CC(CCN(C(C)C)C(C)C)(C(N)=O)c2ccccc21` (stereo not given): the growth inhibition was 24.8%.

`COC1OC(COS(C)(=O)=O)C2OC(C)(C)OC12` (stereo not given): the growth inhibition is 3.55%.

For `N#Cc1[nH]cnc1N`, the growth inhibition was -11.3%.

Take `O=C(Oc1ccccc1OC(=O)c1ccc(Cl)cc1)c1ccc(Cl)cc1`: the growth inhibition is 12.7%.

`O=C(O)c1ccnc2c(S(=O)(=O)O)cccc12`: the growth inhibition is -0.95%.

Consider `c1ccc(CN2COc3ccc4c5c(ccc4c3C2)OCN(Cc2ccccc2)C5)cc1`, for which the growth inhibition was -6.7%.

Regarding `COc1ccc2cccc(C(=O)O)c2c1`, the growth inhibition was -6.5%.

`O=S1(=O)OCCOS(=O)(=O)C1(I)I`: the growth inhibition is -2.35%.

Consider `O=[N+]([O-])c1ccc(P(=O)(O)c2ccc([N+](=O)[O-])cc2)cc1`, for which the growth inhibition was 23.6%.

`CC1(C)Nc2cc3c(cc2-n2cccc21)oc1ccccc13`: the growth inhibition was 39.5%.

Another experiment in a line: NCI Yeast Anticancer Drug Screen. Data for the cln2 rad14 strain (AID 165).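 Also: 0% = growth equal to vehicle treated cultures.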 Conditions: S. cerevisiae cln2 rad14 strain, at 50.0 µM, stronger effect = higher value. A digest of the protocol: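 Yeast carrying cln2 and rad14 alterations (cell cycle control and DNA damage repair) were exposed to compounds. Growth inhibition was measured against vehicle-treated controls.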
Take `O=C1CSC(c2ccc(Cl)c(Cl)c2)N1c1nncs1` (stereo not given): the growth inhibition is 10.4%.

Take `COc1ccccc1C1OC2=C(Nc3ccc([N+](=O)[O-])cc3N2)C1=O` (stereo not given): the growth inhibition was 16.6%.

On to `COC(=O)C1=C(\O)C[C@@]2(C)CC[C@@H](C(=O)OC)C2C/C=C\1C(=O)OC` (stereo not given in full), for which the growth inhibition was 11.1%.

`O=C1Nc2ncnc(Cl)c2Cc2ccccc21`: the growth inhibition was -12.9%.

Consider `COc1ccc2c(c1)OC(=O)C(S(=O)(=O)c1ccccc1)C2` (stereo not given), for which the growth inhibition was -3.55%.

For the compound `C[C@@H](CO)OCOCc1ccccc1`, the growth inhibition was 18.5%.

As to `CC(=O)N(C1CCCCC1)C1CCCCC1`, the growth inhibition is -2.05%.

With `CCCC(/C(C)=N/NC(N)=O)C1CCCCC1` (stereo not given), the growth inhibition is 1%.

With `COC(=O)c1cc(C(=O)OC)c(CC(=O)C(=O)Nc2ccc(Cl)c(C(F)(F)F)c2)nc1CC(=O)C(=O)Nc1ccc(Cl)c(C(F)(F)F)c1`, the growth inhibition is 10.5%.

In the case of `Cc1cc(=O)c2cc3ccc4cccc5ccc(c2[nH]1)c3c45`, the growth inhibition was -24.3%.

Take `CC(C)=C1C(=O)C[C@]2(C)C[C@H]3O[C@]3(C)CC[C@@H]3O[C@@]3(C)CC[C@@H]12`: the growth inhibition was 14.1%.

In the case of `Cc1ccc(C(=O)Nc2ccc3c(c2)Cc2ccccc2-3)cc1`, the growth inhibition is -5%.

`COc1ccc(C(CC(=O)O)c2ccccc2)cc1` (stereo not given): the growth inhibition was -14.4%.

Take `COc1cc(/C=C2\C(=O)N(C(=O)c3ccc(NC(C)=O)cc3)N=C2C)ccc1O`: the growth inhibition was -40.4%.

Regarding `CNS(=O)(=O)c1ccccc1C(=N)c1ccccc1`, the growth inhibition is -4.95%.

Turning to `C/C(CC(=O)CCC(=O)Nc1cccc(C(F)(F)F)c1)=N\NC(=O)NN`, the growth inhibition is 1.95%.

Take `O=C(OCCN1CCOCC1)c1cc2ccccc2oc1=O`: the growth inhibition is -45.7%.

With `CCCCCCCCCCCCCCCC(=O)N(CCCCCCCCCCC(=O)O)CC(O)C(O)C(OC1OC(CO)C(O)C(O)C1O)C(O)CO` (stereo not given), the growth inhibition is -22.3%.

As for `COc1ccc2c(c1)C=C(C(C)(C)C)NS2(=O)=O`, the growth inhibition was -12.7%.

Take `O=c1[nH]c2cc(Cl)ccc2nc1/C=C(\O)c1ccc(O)cc1`: the growth inhibition was 7.05%.

Turning to `CC(C)NC(=O)Nc1cccc(Cl)c1`, the growth inhibition is -18.8%.

Regarding `CCOP(=O)(OCC)C1(O)CC(n2cc(C)c(=O)[nH]c2=O)OC1CO` (stereo not given), the growth inhibition was 27.1%.

In the case of `Cc1ccc(C(=O)CSC2=NCCN2)cc1Cl`, the growth inhibition was -2.2%.

As to `CCOCCOC(=O)C1CCC(=O)N1CN(C(C)=O)c1cc(OC)ccc1OC` (stereo not given), the growth inhibition is 6.1%.

For `CC1CC=C(C(O)C(C)C)C1` (stereo not given), the growth inhibition was -11.8%.

Regarding `CC(=O)NC1=C(N2CCC2C)C(=O)c2ccccc2C1=O` (stereo not given), the growth inhibition was -4.4%.

In the case of `CC(COc1cc(Cl)c(Cl)cc1Cl)OC(=O)COc1ccc(Cl)cc1Cl` (stereo not given), the growth inhibition is 28.5%.

In the case of `NC1=CN(Cc2ccccc2)C2=N/C(=C\c3ccccc3)C(=O)N12`, the growth inhibition was -16%.

As for `Cc1cc2c(s1)C(=O)c1sccc1C2=O`, the growth inhibition was 91.5% (active).

As to `CCC(=O)Nc1cc(C)ccc1Cl`, the growth inhibition was -52.9%.

In the case of `CCN1c2ccccc2CC(CCN(C(C)C)C(C)C)(C(N)=O)c2ccccc21` (stereo not given), the growth inhibition is 21.3%.

For the compound `COC1OC(COS(C)(=O)=O)C2OC(C)(C)OC12` (stereo not given), the growth inhibition is 11.6%.

For `N#Cc1[nH]cnc1N`, the growth inhibition is -37.5%.

For `O=C(Oc1ccccc1OC(=O)c1ccc(Cl)cc1)c1ccc(Cl)cc1`, the growth inhibition was 6.7%.

Consider `O=C(O)c1ccnc2c(S(=O)(=O)O)cccc12`, for which the growth inhibition is -35.5%.

In the case of `c1ccc(CN2COc3ccc4c5c(ccc4c3C2)OCN(Cc2ccccc2)C5)cc1`, the growth inhibition is -21.6%.

Consider `COc1ccc2cccc(C(=O)O)c2c1`, for which the growth inhibition was 3.35%.

`O=S1(=O)OCCOS(=O)(=O)C1(I)I`: the growth inhibition is 11.4%.

Turning to `O=[N+]([O-])c1ccc(P(=O)(O)c2ccc([N+](=O)[O-])cc2)cc1`, the growth inhibition is -25.9%.

For `CC1(C)Nc2cc3c(cc2-n2cccc21)oc1ccccc13`, the growth inhibition is 45.6%.
